# Results filed as inconclusive are left out. A number with no mark means an inactive call. Calls of active or inactive are those of the source. Calls follow the shape of the dose curve; as a rule, active = well fitted inhibition curve with a large enough effect; inconclusive = small, poorly fitted or top-dose-only effect, or another doubt; inactive = no such curve, though single readings can be large or run the other way.
# Target: Neuropeptide S receptor (Homo sapiens) (UniProt Q6W5P4)
# Assay: Confirmation Concentration-Response Assay for Antagonists of the Neuropeptide S Receptor: Robust Characterization of Calcium Signal Transduction
# Conditions: CHO-NPSR cells, NPS-induced calcium fluorescence (FDSS); series mostly up to 31.6 µM; activity, negative = inhibition: at the top concentration
# From the text: NIH Chemical Genomics Center [NCGC] NIH Molecular Libraries Probe Production centers Network [MLPCN] MLPCN Grant: X01-DA026210-01 Assay Submitter (PI): Heilig, Markus Alexander NCGC Assay Overview: Neuropeptide S receptor (NPSR), previously known as GPR154, is a recently de-orphanized G protein coupled receptor. Its endogenous ligand is the 20 amino acids peptide Neuropeptide S (NPS). […] NPS and its receptor are found in various tissues. Specifically they are highly expressed in brain areas that have been implicated in modulation of arousal, stress and anxiety. Central administration of NPS in mice produces an unusual profile of activity by inducing wakefulness and arousal, while at the same time suppressing anxiety. Therefore, NPSR may represent a novel drug target for the treatment of sleep and anxiety disorders. To identify NPSR antagonists, we developed a cell-based assay with transfected NPS receptor. NPS can stimulate the production of cAMP as well as release intracellular calcium in Chinese hamster ovary cells stably expressing NPS receptor. This change in intracellular calcium can be detected using a calcium indicator dye on a calcium imaging plate reader system (FDSS). This particular assay uses a high density of sampling across concentration-response space to establish more confidence estimates of potency.
# NCGC Assay Protocol Summary: A Chinese hamster ovary (CHO) cell line stably expressing the NPS receptor (CHO-NPSR) was obtained from Dr. Heilig lab at NIAAA and maintained in F-12 Kaighn's media (Invitrogen, Carlsbad, CA, 21127) supplemented with 10 % FBS, 100 units/ml penicillin, 100 ug/ml streptomycin and 250 ug/ml geneticin at 37C, 5% CO2 in a humidified atmosphere. Before the assay, aliquots of cells were frozen and stored at -135C. The assay was performed on a FDSS-7000 kinetic plate reader in 1536-well format. For both agonist (1-220s) and antagonist (221-400s) phases, the maximums of kinetic fluorescence responses were converted separately into text files using the instrument's software data export utility. Data for agonist response were normalized to the controls for basal activity (DMSO only) and 100% activation (NPS). […] AC50 values were determined from concentration-response data modeled with the standard Hill equation. NPS 1536-well FDSS assay protocol: (1) Frozen CHO-NPSR cells were thaw, washed once with fresh media and resuspended in F-12 Kaighn's media supplemented with 10 % FBS, 100 units/ml penicillin and 100 ug/ml streptomycin. Cells were plated at 3 ul/well (1200 cells) to black, clear-bottom, tissue-culture treated 1536-well plates, and then cultured at 37C, 5 % CO2 for 16 to 30 hours. (2) Add 3 ul of calcium dye (from High Performance PBX Calcium Assay Kit, BD Biosciences). The calcium dye was prepared according to the manufactory's instruction. (3) Incubation at 37C, 5 % CO2 for 60 to 120 min. (4) Load plates to FDSS-7000. The following steps were performed on FDSS-7000. (5) Record fluorescent background (Ex 480 nm, Em 520-560 nm) for 10 s. (6) Add 23 nl/well of compound in DMSO solution. The final titration for each compound was between 0.6 nM and 46 uM. Record agonist response for 210 s. (7) Add 2 ul of stimulation reagent (1X HBSS buffer, 0.1% BSA, 60 nM NPS). Record antagonist response for 140 s. Keywords: MLSMR, MLPCN, NIH Roadmap, qHTS, NCGC, NPS, Neuropeptide S Antagonists
# Sequence of Neuropeptide S receptor (Homo sapiens) (Q6W5P4 whole entry, looked up): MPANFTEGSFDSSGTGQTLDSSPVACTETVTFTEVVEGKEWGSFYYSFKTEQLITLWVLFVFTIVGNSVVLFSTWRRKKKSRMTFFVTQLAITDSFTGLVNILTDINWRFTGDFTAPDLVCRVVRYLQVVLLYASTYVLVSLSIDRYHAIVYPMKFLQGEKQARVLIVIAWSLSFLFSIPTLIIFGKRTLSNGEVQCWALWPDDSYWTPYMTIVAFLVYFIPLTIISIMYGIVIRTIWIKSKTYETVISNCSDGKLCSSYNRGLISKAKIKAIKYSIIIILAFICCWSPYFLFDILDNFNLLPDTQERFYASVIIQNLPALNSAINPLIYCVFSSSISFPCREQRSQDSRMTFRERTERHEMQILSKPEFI
Structure (SMILES),Potency,"activity, negative = inhibition [%]"
COc1cccc(C2c3c(ncn(-c4ccc(NC(C)=O)cc4)c3=N)Oc3ccc4ccccc4c32)c1 (stereo not given),4380 nM (active),–
Cc1nc2ccccn2c1C(O)(c1ccccc1)c1ccccc1,11300 nM (active),–
COc1cccc(C2c3c(ncn(CCCN4CCOCC4)c3=N)Oc3ccc4ccccc4c32)c1 (stereo not given),1390 nM (active),–
COc1cccc(C2c3c(ncn(-c4ccc(C(C)(C)C)cc4)c3=N)Oc3ccc4ccccc4c32)c1 (stereo not given),1240 nM (active),–
CCOC(=O)CCCC(=O)Nc1ncnc2c1C(c1ccccc1)c1c(ccc3ccccc13)O2 (stereo not given),2200 nM (active),–
CCOC(=O)c1ccc(-n2cnc3c(c2=N)C(c2cccc(OC)c2)c2c(ccc4ccccc24)O3)cc1 (stereo not given),2460 nM (active),–
N=c1c2c(ccn1CCc1ccccc1)Oc1ccc3ccccc3c1C2c1ccccc1 (stereo not given),492 nM (active),–
COc1cccc(C2c3c(ncn(-c4ccccc4Br)c3=N)Oc3ccc4ccccc4c32)c1 (stereo not given),2760 nM (active),–
N=c1c2c(ncn1-c1ccccc1)Oc1ccc3ccccc3c1C2c1ccc2c(c1)OCO2 (stereo not given),619 nM (active),–
COc1cccc(C2c3c(ncn(-c4cccc(Br)c4)c3=N)Oc3ccc4ccccc4c32)c1 (stereo not given),2460 nM (active),–
COc1cccc(C2c3c(ncn(-c4cccc(C#N)c4)c3=N)Oc3ccc4ccccc4c32)c1 (stereo not given),2760 nM (active),–
COc1cccc(C2c3c(ncn(-c4ccccc4C(C)(C)C)c3=N)Oc3ccc4ccccc4c32)c1 (stereo not given),1740 nM (active),–
N=c1c2c(ncn1-c1ccccc1)Oc1ccc3ccccc3c1C2c1ccc2c(c1)OCCO2 (stereo not given),276 nM (active),–
COc1cccc(C2c3c(ncn(-c4ccccc4SC)c3=N)Oc3ccc4ccccc4c32)c1 (stereo not given),24.6 nM (active),–
COc1cccc(C2c3c(ncn(-c4cccc(Cl)c4)c3=N)Oc3ccc4ccccc4c32)c1 (stereo not given),4380 nM (active),–
CC(C)(C)OC(=O)Nc1ncnc2c1C(c1ccccc1)c1c(ccc3ccccc13)O2 (stereo not given),–,38.2
COc1ccc(C2c3c(ncn(CCN4CCOCC4)c3=N)Oc3ccc4ccccc4c32)cc1OC (stereo not given),438 nM (active),–
N=c1c2c(ccn1CCCc1ccccc1)Oc1ccc3ccccc3c1C2c1ccccc1 (stereo not given),3480 nM (active),–
COc1cccc(C2c3c(ncn(-c4ccncc4)c3=N)Oc3ccc4ccccc4c32)c1 (stereo not given),3910 nM (active),–
S=P(c1ccccc1)(c1ccccc1)c1c[n+](C/C=C/c2ccccc2)c2ccccn12,31.8 nM (active),–

Structure (SMILES),Potency,"activity, negative = inhibition [%]"
CCOC(=O)CC(=O)Nc1ncnc2c1C(c1ccccc1)c1c(ccc3ccccc13)O2 (stereo not given),552 nM (active),–
COc1ccc(C2c3c(nc(C)[nH]c3=O)Oc3ccc4ccccc4c32)cc1OC (stereo not given),–,-19.2
COc1cccc(C2c3c(ncn(-c4ccccc4C)c3=N)Oc3ccc4ccccc4c32)c1 (stereo not given),5520 nM (active),–
COc1cccc(C2c3c(ncn(-c4ccc(C#N)cc4)c3=N)Oc3ccc4ccccc4c32)c1 (stereo not given),1390 nM (active),–
COc1cccc(C2c3c(ncn(-c4ccccc4OC)c3=N)Oc3ccc4ccccc4c32)c1 (stereo not given),1240 nM (active),–
N=c1c2c(ccn1-c1ccccc1)Oc1ccc3ccccc3c1C2c1ccccc1 (stereo not given),220 nM (active),–
N=c1c2c(ccn1Cc1ccccc1)Oc1ccc3ccccc3c1C2c1ccccc1 (stereo not given),3910 nM (active),–
N#CC1=C(NC=NCc2ccccc2)Oc2ccc3ccccc3c2C1c1ccccc1 (stereo not given),779 nM (active),–
O=C(Nc1ncnc2c1C(c1ccccc1)c1c(ccc3ccccc13)O2)c1ccccc1 (stereo not given),4920 nM (active),–
COc1ccc(C2c3ccc4ccccc4c3Oc3ncn(CCN4CCOCC4)c(=N)c32)cc1OC (stereo not given),3480 nM (active),–
CCOC(=O)CCC(=O)Nc1ncnc2c1C(c1ccccc1)c1c(ccc3ccccc13)O2 (stereo not given),1240 nM (active),–
O=C(Cc1ccccc1)Nc1ncnc2c1C(c1ccccc1)c1c(ccc3ccccc13)O2 (stereo not given),1100 nM (active),–
Nc1ncnc2c1C(c1ccccc1)c1c(ccc3ccccc13)O2 (stereo not given),139 nM (active),–
COc1ccc(-n2cnc3c(c2=N)C(c2cccc(OC)c2)c2c(ccc4ccccc24)O3)cc1 (stereo not given),1740 nM (active),–
COc1ccc(C2c3c(ncn(CCCc4ccccc4)c3=N)Oc3ccc4ccccc4c32)cc1OC (stereo not given),3910 nM (active),–
COc1ccccc1C1c2c(ncn(-c3ccccc3)c2=N)Oc2ccc3ccccc3c21 (stereo not given),4920 nM (active),–
COc1cccc(C2c3c(ncn(-c4cccc(F)c4)c3=N)Oc3ccc4ccccc4c32)c1 (stereo not given),69.5 nM (active),–
COc1ccc(C2C3=C(N=CN(CCN4CCOCC4)C3N)Oc3ccccc32)cc1OC (stereo not given),–,4.73
COc1cccc(C2c3c(ncn(CCN4CCOCC4)c3=N)Oc3ccc4ccccc4c32)c1 (stereo not given),1740 nM (active),–
COc1ccc(C2c3ccccc3Oc3ncn(CCN4CCOCC4)c(=N)c32)cc1OC (stereo not given),619 nM (active),–

# From PubChem BioAssay AID434931 (National Center for Advancing Translational Sciences (NCATS), 2010)
